Screening data: PubChem, National Center for Advancing Translational Sciences (NCATS)
The list is not random: actives were taken first. Their share in the collection is about 15%.
RORgamma inh – ROR gamma (mouse) transcription inhibition; P51450; Drosophila S2 Gal4-RORgamma UAS-luciferase reporter, 20 h; Potency, µM (doses to about 53.6 µM), for inactives: top-dose activity change, negative = inhibition, actives largely listed as inhibitors; 310,000 compounds, 5.4% hits; AID 2551; also: nearly all actives have a fitted effect of over 60% in size
Target sequence (P51450 whole entry, looked up, the tested form may be a part): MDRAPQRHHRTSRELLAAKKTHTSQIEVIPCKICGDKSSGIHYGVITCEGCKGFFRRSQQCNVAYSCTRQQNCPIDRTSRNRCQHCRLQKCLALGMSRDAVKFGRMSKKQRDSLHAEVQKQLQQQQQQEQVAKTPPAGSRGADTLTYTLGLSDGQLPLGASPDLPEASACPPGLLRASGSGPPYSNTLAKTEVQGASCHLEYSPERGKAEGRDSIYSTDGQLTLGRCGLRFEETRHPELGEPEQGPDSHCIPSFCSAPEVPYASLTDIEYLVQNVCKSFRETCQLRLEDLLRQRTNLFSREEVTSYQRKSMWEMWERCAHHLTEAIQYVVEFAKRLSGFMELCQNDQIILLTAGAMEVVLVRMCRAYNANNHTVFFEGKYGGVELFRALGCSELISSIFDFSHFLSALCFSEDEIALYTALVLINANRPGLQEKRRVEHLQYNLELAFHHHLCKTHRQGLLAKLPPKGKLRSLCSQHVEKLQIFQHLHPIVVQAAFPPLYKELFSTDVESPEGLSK
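A Gal4/UAS one-hybrid system in insect cells: metallothionein-promoter Gal4–ROR gamma fusion plus Photinus luciferase reporter. Copper sulfate 700 uM final, 20 hr ambient incubation, luminescent detection after 10 min with reagent.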
ELG1 DNA repair – ELG1-dependent DNA repair inhibition; HEK293T ELG1-luciferase reporter, luminescence, 16 h; DNA damage induced by 5-fluorouridine; Potency, µM (titrated, usually from 46.1 µM), without a hit: at the highest dose activity change, negative = inhibition, hits mostly inhibitors; 330,000 compounds, 2.3% hits; AID 504467; also: nearly all actives have a fitted effect of over 55% in size
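Overnight (16 hr) co-exposure of 2,000 cells/well to 5-fluorouridine and compound at 37 °C preceded detection. Luciferase was quantified via ONE-Glo luminescence; loss of signal denotes inhibition.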
TDP1 cell noCPT – qHTS for Inhibitors of human tyrosyl-DNA phosphodiesterase 1 (TDP1): qHTS in cells in absence of CPT; DT40 Tdp1-/- hTDP1 cells, no CPT, ATP luminescence, 48 h; Potency, µM (titrated, usually from 46.2 µM), for the others: top-dose activity change, negative = growth inhibition, most hits filed as inhibitors; 420,000 compounds, 15% hits; AID 686978, 2013; also: nearly all actives have a fitted effect of over 55% in size
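Seeded 400 DT40-hTDP1 cells/well (vehicle DMSO, no 20 nM CPT); pinned compounds; ≥48 hr at 37 °C; CellTiter-Glo luminescence as viability measure.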
TDP1 cell CPT – growth inhibition of DT40 Tdp1-/-;hTDP1 cells with camptothecin (screen for TDP1 inhibitors). chicken DT40 Tdp1-/-;hTDP1 cells + 20 nM CPT, ATP luminescence, 48 h. Potency, µM (highest dose often 46.2 µM), inactives show top-dose activity change, negative = growth inhibition, actives largely listed as inhibitors. 420,000 compounds, 12% hits; also: nearly all actives have a fitted effect of over 55% in size
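Cell growth measured by CellTiter-Glo luminescence after a minimum 48 h, 37 C compound exposure with 20 nM CPT in Tdp1-knockout DT40 cells stably expressing hTDP1, seeded 400/well; qHTS titration format.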
VP16 counter – counter-screen for ROR gamma inhibitors: Gal4-VP16 reporter | Drosophila S2 Gal4-VP16 UAS-luciferase, luminescence, 20 h | Potency, µM (series often up to 53.6 µM), inactives show at the highest dose activity, negative = inhibition, usual class: inhibitors | 310,000 compounds, 3.5% hits;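 also: Gal4-VP16 expression switched on by copper sulfate through the metallothionein promoter; nearly all actives have a fitted effect of over 50% in size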
12-LOX inh – inhibitors of human 12S-lipoxygenase ALOX12 | P18054 | purified 12hLO, xylenol orange hydroperoxide absorbance | Potency, µM (series often up to 108 µM), for the others: at the top dose activity change, negative = inhibition, most hits filed as inhibitors | 580,000 compounds, 1.1% hits | AID 1671190
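Purified human 12hLO at 150 nM in 25 mM Hepes, 0.01% Triton X-100, pH 7.0, preincubated 15 min at room temperature with compound. Reaction started with 40 uM arachidonic acid, 30 min at room temperature. Hydroperoxide measured by Fe-xylenol orange, 573/405 nm absorbance ratio.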
* hit, by the source's call; ? = inconclusive; . = not tested or not shown; [ ] = another dose, or the depositor's remark. Calls follow the shape of the dose curve; as a rule, active = well fitted curve in the direction sought with a large enough effect; inconclusive = small, poorly fitted or top-dose-only effect, or another doubt; inactive = no such curve, though single readings can be large; an effect the other way counts as inactive or inconclusive. % is scaled to controls: 0 for no effect and ±100 for the full control effect; potency is read from the fitted curve at half-maximal effect.

SMILES	RORgamma inh	ELG1 DNA repair	TDP1 cell noCPT	TDP1 cell CPT	VP16 counter	12-LOX inh
CCN(CC)S(=O)(=O)c1ccc(NC2CCN(Cc3ccccc3)CC2)nc1	-5%	-21%	?	?	-1%	-20%
COc1ccccc1-c1cncnc1NCc1cccnc1	-4%	.	-11%	-12%	2%	-16%
CNC(=O)NC(=O)C(C)Sc1ccc(F)cc1 (centres undefined)	.	.	.	.	.	-21%
N#Cc1nc(COc2ccccc2F)oc1NCCCN1CCOCC1	.	.	.	.	.	48%
Cc1ccc2nc(NCc3ccc(F)cc3)c3nncn3c2c1	21%	-7%	?	?	-2%	0%
Cc1ccc(NC(=O)Cn2c(=O)n(Cc3ccc4c(c3)OCO4)c(=O)c3oc4ccccc4c32)cc1C	.	.	-23%	-25%	.	-18%
Cc1[nH]c2ccccc2c1C(=O)OC(C)C(N)=O (centres undefined)	.	.	.	.	.	-13%
CCOc1cc(C=O)ccc1OCc1ccccc1	.	.	.	.	.	-37%
CCN(CC)C(=O)c1ccc2c(=O)n(Cc3ccc4c(c3)OCO4)c(=S)[nH]c2c1	11µM*	2%	21µM*	15µM*	?	-1%
C=CCN(CC=C)C(=S)NC(=O)/C=C/c1ccccc1	14µM*	-2%	23µM*	?	-27%	23%
COc1ccccc1Cc1c(-c2ccco2)nc2ccc(C)cn12	.	.	8.2µM*	8.2µM*	.	?
COc1cc(OC)c(CN2CCC(Cc3ccccc3)CC2)cc1Br	-21%	-25%	?	?	0%	1µM*
CNC(=O)N1C[C@@H](CN(C)C)[C@H](NC(=O)c2cc(C)cc(C)c2)C1	.	.	.	.	.	5%
N#Cc1cccc(C(=O)N2CCCCCCNC(=O)[C@@H]3C[C@@H](c4nc(-c5cccnc5)no4)C[C@@H]32)c1	.	.	.	.	.	33%
COc1ccc(N2C(=O)CSC23CCN(C(=O)Nc2ccc(F)cc2F)CC3)cc1	.	.	.	.	.	0%
COc1cccc(CNC(=O)C2CCCN(S(=O)(=O)c3ccc4c(c3)C(C)(C)C(=O)N4C)C2)c1 (centres undefined)	8%	?	?	15µM*	-3%	2%[57.4 µM]
CSc1ncc(CN2CCCC(C(=O)Nc3ccc(-c4ccco4)cc3)C2)cn1 (centres undefined)	0%	2%	?	?	4%	2%
Cc1ccc(S(=O)(=O)c2nc(Nc3ccccc3C#N)sc2Cl)cc1	0%	0%	2.6µM*	?	6%	-3%
CCCOc1ccc(C(=O)CCN2CCN(C(=O)OCC)CC2)cc1	-20%	30%	5.2µM*	2.3µM*	?	-21%
C=C(C)COc1ccc(C(N)=O)cc1	.	.	.	.	.	20%
O=C(CC(c1ccc(F)cc1)c1cn(Cc2ccccc2)c2ccc([N+](=O)[O-])cc12)N1CCOCC1 (centres undefined)	.	.	.	.	.	13%
CC(=O)CC1(OC(C)=O)C(=O)N(C)c2ccccc21 (centres undefined)	6.3µM*	?	2.9µM*	3.7µM*	14µM*	2%
NC(=O)COn1c(SCC(N)=O)nc2ccccc2c1=O	9%	?	4%	-5%	1%	4%
O=C(COc1ccc(Cl)cc1Cl)NC(=S)N1CCCc2ccccc21	?	0%	21µM*	?	?	?
CC1(C)CC(NC(=O)C2CCC(CNC(=O)CNC(=O)c3ccccc3)CC2)CC(C)(C)N1 (centres undefined)	.	.	.	.	.	3%
SMILES	RORgamma inh	ELG1 DNA repair	TDP1 cell noCPT	TDP1 cell CPT	VP16 counter	12-LOX inh
CCN(CC)S(=O)(=O)c1ccc(Cl)c(C(=O)NC2CCN(Cc3ccccc3)CC2)c1	30%	?	13µM*	16µM*	-18%	20%
CN(Cc1ccccc1)C(=O)CSc1c2c(nc3ccc(Cl)cc13)CCCC2	.	.	16µM*	?	.	-20%
Cc1ccccc1NCC(=O)N/N=C/C(Br)=C/c1ccccc1	?	1%	13µM*	5.2µM*	?	-4%
CCOc1ccccc1NC(=O)N1CCC(n2c(C)nc3cccnc32)CC1	.	.	4%	0%	.	-17%
O=C(c1ccc(Cl)c(S(=O)(=O)N2CCCCCC2)c1)N1CCN(c2ccccn2)CC1	-16%	21µM*	?	?	-17%	-7%
CC1CCN(c2ccc(NC(=S)NC(=O)c3ccc(-c4cccc([N+](=O)[O-])c4)o3)cc2)CC1	1.6µM*	?	10µM*	11µM*	7.1µM*	-14%
Cc1c(C(=O)N2CC[C@@H]3[C@@H](CCC(=O)N3CCN)C2)[nH]c2ccccc12	.	.	.	.	.	-3%
O=C1NCCCCCN(C(=O)c2ccco2)[C@H]2CCC[C@@H]12	.	.	.	.	.	18%
O=C(CC1CC2CCC1C2)NCCc1ccccn1 (centres undefined)	.	.	.	.	.	15%
COc1ccc(S(=O)(=O)Nc2ccc3c(c2)N(C(C)=O)CCC3)cc1	.	29%	16µM*	18µM*	.	-3%
Cc1cnc(CC2CCCN(C(=O)NCC(C)C)C2)n1Cc1ccc(F)cc1 (centres undefined)	.	.	.	.	.	40%
C#CCCc1ccccc1/C=[N+](/C)[O-]	.	?	?	23µM*	.	-18%
COc1ccc(CN2CCCC3(CC(C(C)C)=NO3)C2)cc1 (centres undefined)	.	.	.	.	.	-1%[6.33 µM]
CC(=O)O[C@]1(C(C)=O)CC[C@H]2[C@@H]3C=C(Cl)C4=CC(=O)[C@@H]5C[C@H]5[C@]4(C)[C@@H]3CC[C@@]21C	.	.	.	.	.	28%[57.4 µM]
CCOC(=O)c1sc(Nc2ccc(C)cc2C)nc1C	-18%	1%	16µM*	?	?	?
COc1ccc(C(=O)CNc2ccccc2Br)cc1	1.8µM*	?	-19%	-8%	?	40%
Cc1ccccc1C(=O)N1CCN(c2ccc(NC(=O)Cc3ccccc3)cc2)CC1	23%	18µM*	?	?	-2%	-3%
COc1cccc(-n2c(SCC(=O)Nc3ccc4c(c3)CCC4)nc3ccccc3c2=O)c1	?	-8%	9.2µM*	?	21%	-8%
O=C(CC1CCCN(c2cnn(CC3CC3)c(=O)c2)C1)NCc1ccccc1Cl (centres undefined)	.	.	.	.	.	29%
Cc1ccc(-c2noc(-c3cccnc3NC(C)c3ccc(C)cc3)n2)cc1 (centres undefined)	.	.	.	.	.	-2%
CCNC(=O)N1CCOc2ccc(CCC(=O)NCCOc3ccccc3OC)cc2C1	.	.	.	.	.	22%
